Experimental findings from PubChem BioAssay (Tox21) are described below.

Test [1] is described as follows: qHTS assay to identify small molecule antagonists of the androgen receptor (AR) signaling pathway using the MDA cell line in the presence of 0.5 nM R1881 - cell viability counter screen (AID 1259242). Also: nearly all actives have a fitted effect of over 45% in size. Also: potency is read from the fitted curve at half-maximal effect. An outline of the steps:
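Viability of MDA-kb2 cells was multiplexed with the luciferase AR readout; after 16 hr with compounds and R1881 at 0.5 nM final, CellTiter-Fluor fluorescence was recorded.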

The target of test [2] is Estrogen receptor (Homo sapiens) (UniProt P03372). Briefly: qHTS assay to identify small molecule antagonists of the estrogen receptor alpha (ER-alpha) signaling pathway using the BG1 cell line in the presence of 0.1 nM 17-beta-estradiol (AID 1259244). Also: nearly all actives have a fitted effect of over 50% in size. Also: potency is read from the fitted curve at half-maximal effect. The gist of the method: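 Estradiol at 0.1 nM (final) stimulates the endogenous ER-alpha of VM7Luc4E2 cells carrying an ERE-driven luciferase; compounds are co-incubated 22 h at 37C and luciferase output quantified by luminescence.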
In general terms: Quantitative high-throughput screening tests each substance at several concentrations.

A short description of test [3]: qHTS assay to identify small molecule HDAC inhibitors (AID 1259364). Also: potency is read from the fitted curve at half-maximal effect.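 Also: wild-type HCT-116 cells with endogenous class I/II HDAC activity; nearly all actives have a fitted effect of over 45% in size.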 An outline of the steps: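 Read-out: luminescence of HDAC-Glo I/II reagent, 30 min RT, reflecting class I/II deacetylase activity in whole HCT-116 cells pre-exposed 2 h to DMSO-dissolved compounds.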
The nature of test [4]: qHTS assay to identify small molecule HDAC inhibitors - cell viability counter screen (AID 1259365). Also: series mostly up to about 92 µM; nearly all actives have a fitted effect of over 50% in size. The gist of the method: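 HCT-116 wild-type, overnight attachment; 2hr drug exposure, 37C; CellTiter-Glo luminescent ATP readout after 30min RT.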
Test [5] in a line: qHTS assay to identify small molecule agonists of the sonic hedgehog signaling (Shh) pathway - cell viability counter screen (AID 1259366). Also: nearly all actives have a fitted effect of over 50% in size. Also: potency is read from the fitted curve at half-maximal effect. The gist of the method:
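Compounds in DMSO were pin-transferred onto 3T3 Gli1-Luc cells that had settled 4hr; plates then stood 24hr at 37C and 5% CO2. One hour before the end, CellTiter-Fluor was added and fluorescence recorded.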

Test [6] is described as follows: qHTS assay to identify small molecule antagonists of the sonic hedgehog signaling (Shh) pathway - cell viability counter screen (AID 1259367). Also: nearly all actives have a fitted effect of over 55% in size. Also: potency is read from the fitted curve at half-maximal effect. An outline of the steps: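 Cells: 3T3 Gli1-Luc, 2,000/well, 4 hr pre-incubation. Compounds in DMSO, then conditioned medium. Incubation 24 hr, 37C, 5% CO2. CellTiter-Fluor at 23 hr, 1 hr, fluorescence.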
The nature of test [7]: qHTS assay to identify small molecule agonists of the sonic hedgehog signaling (Shh) pathway (AID 1259368; calls by dose curve;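 also: NIH/3T3-derived 3T3Gli1-Luc cells carrying a stable Gli1-driven firefly luciferase reporter; series mostly up to about 92 µM; nearly all actives have a fitted effect of over 15% in size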). An outline of the steps: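 A Gli1 transcriptional response element controlled firefly luciferase in 3T3Gli1-Luc cells. Compounds and a positive control were added 4 hr after plating, and cells were incubated a further 24 hr at 37 C before luminescence detection.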
The nature of test [8]: qHTS assay to identify small molecule antagonists of the sonic hedgehog signaling (Shh) pathway (AID 1259369; calls by dose curve; also: nearly all actives have a fitted effect of over 45% in size; also: potency is read from the fitted curve at half-maximal effect). The gist of the method:
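For antagonist detection, the reporter line received test compounds together with conditioned medium, incubated 24hr at 37 C, 5% CO2, then luminescence was recorded following 30min room-temperature luciferase reagent incubation.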

Test [9] has as its target Androgen receptor (Homo sapiens) (UniProt P10275). Kind of test: qHTS assay to identify small molecule antagonists of the androgen receptor (AR) signaling pathway using the MDA cell line in the presence of 0.5 nM R1881 (AID 1259243). Also: nearly all actives have a fitted effect of over 50% in size. An outline of the steps: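 Reporter cells cultured without CO2 receive test chemicals, then 0.5 nM R1881 final; after 16 hr at 37C, ONE-Glo is added and light output recorded.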

A short description of test [10]: qHTS assay to identify small molecule phospholipidosis (PLD) inducers (AID 1259344; active = well fitted curve in the direction sought with a large enough effect; an effect the other way counts as inactive or inconclusive). The gist of the method: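 Phospholipidosis is scored by imaging LipidTOX-stained pits in HepG2 cells exposed to compound for 24 h at 37 C; pit counts and integrated intensities per well and per cell serve as outputs.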

“And” between values parts separate entries of the source, which are not always exact repeats. Equal entries are not always repeated. Results filed as inconclusive are left out. More than one record can exist for a structure, and the calls need not agree. The source made the active and inactive calls. Unless noted, calls follow the shape of the dose curve; as a rule, active = well fitted curve in the direction sought with a large enough effect in the repeat runs; inconclusive = weak or mixed curves; inactive = no such curve, though single readings can be large; an effect the other way counts as inactive or inconclusive.

Chain of Estrogen receptor (Homo sapiens) (P03372 whole entry, looked up): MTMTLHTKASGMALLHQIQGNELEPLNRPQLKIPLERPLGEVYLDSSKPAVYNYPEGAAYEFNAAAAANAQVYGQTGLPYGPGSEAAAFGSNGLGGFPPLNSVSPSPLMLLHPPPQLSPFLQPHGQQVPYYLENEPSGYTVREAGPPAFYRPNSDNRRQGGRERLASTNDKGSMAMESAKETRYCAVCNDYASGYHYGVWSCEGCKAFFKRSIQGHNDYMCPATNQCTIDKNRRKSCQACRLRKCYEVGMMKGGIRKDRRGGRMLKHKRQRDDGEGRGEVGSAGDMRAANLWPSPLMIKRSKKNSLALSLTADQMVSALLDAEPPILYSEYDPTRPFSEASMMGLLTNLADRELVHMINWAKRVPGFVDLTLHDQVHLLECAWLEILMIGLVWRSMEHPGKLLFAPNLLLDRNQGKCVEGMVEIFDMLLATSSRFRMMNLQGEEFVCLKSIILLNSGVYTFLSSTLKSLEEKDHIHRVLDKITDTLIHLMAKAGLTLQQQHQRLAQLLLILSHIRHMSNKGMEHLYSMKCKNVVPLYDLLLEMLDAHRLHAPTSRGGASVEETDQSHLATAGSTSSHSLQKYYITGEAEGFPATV
Chain of Androgen receptor (Homo sapiens) (P10275 whole entry, looked up): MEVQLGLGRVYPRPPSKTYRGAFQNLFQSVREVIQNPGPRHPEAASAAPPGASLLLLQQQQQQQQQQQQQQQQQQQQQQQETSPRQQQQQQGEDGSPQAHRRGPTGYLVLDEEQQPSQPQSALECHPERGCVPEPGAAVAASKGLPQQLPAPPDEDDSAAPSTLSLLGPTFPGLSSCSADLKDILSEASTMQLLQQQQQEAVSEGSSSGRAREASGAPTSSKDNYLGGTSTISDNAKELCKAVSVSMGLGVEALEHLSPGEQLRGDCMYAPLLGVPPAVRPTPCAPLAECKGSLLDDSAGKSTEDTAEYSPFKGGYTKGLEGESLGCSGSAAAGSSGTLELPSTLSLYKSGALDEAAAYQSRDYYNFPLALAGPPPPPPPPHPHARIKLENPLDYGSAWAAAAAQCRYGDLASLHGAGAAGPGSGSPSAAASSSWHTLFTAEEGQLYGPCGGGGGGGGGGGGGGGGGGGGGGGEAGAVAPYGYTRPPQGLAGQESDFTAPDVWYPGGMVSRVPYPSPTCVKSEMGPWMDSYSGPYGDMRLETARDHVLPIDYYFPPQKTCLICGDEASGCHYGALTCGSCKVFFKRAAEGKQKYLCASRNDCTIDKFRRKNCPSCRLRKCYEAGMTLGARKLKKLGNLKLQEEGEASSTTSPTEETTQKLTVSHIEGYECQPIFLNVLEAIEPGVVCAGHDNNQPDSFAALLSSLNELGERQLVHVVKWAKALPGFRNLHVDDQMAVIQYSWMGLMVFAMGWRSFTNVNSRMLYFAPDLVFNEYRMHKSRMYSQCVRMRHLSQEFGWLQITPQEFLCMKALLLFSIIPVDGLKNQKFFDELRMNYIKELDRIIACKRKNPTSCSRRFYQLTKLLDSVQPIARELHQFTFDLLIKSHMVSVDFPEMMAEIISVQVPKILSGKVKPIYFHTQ

Take `NC(N)=S`: the Potency result in test [1], in [2], in test [3], in test [4], in test [5] and in test [6] was “inactive” in each case. Besides, the Potency entry in test [7] and in [8] was “inactive” throughout.

In the case of `Nc1cccc(C(F)(F)F)c1`, the Potency result in test [1], in test [2], in test [3], in test [4], in test [5] and in test [6] was “inactive” each time. Moreover, the Potency result in [7] and in test [8] was “inactive” throughout.

`O=Cc1ccc(CO)o1`: the Potency result in test [1], in test [2], in test [3], in [4], in [5] and in [6] was “inactive” throughout. The Potency entry in [7] and in [8] was “inactive” each time.

In the case of `CCCN(CCC)C(=O)SCC`, the Potency entry in test [1], in [9], in [2], in test [3], in test [4] and in [5] was “inactive” in each case. For the same compound, the Potency entry in test [6], in test [7] and in test [8] was “inactive” each time.

On to `CCCOCC(C)O` (stereo not drawn), for which the Potency entry in test [1], in [9], in test [3], in [4], in [5] and in test [6] was “inactive” in each case. Further, the Potency entry in test [7] and in [8] was “inactive” throughout.

For `CCCCC(CC)COC(=O)c1ccc(C(=O)OCC(CC)CCCC)cc1` (stereo not drawn), the Potency result in [1], in test [9], in test [3], in [4], in test [5] and in [6] was “inactive” each time. For the same compound, the Potency result in [7] and in test [8] was “inactive” in each case.

In the case of `CO[Si](CCCNCCN)(OC)OC`, the Potency result in test [1], in test [9], in [3], in test [4] and in [7] was “inactive” each time. In addition, the Potency in test [5] is 5.53 µM (active) and inactive; in test [6] it was 15.6 µM (active) and inactive; in test [8], 8.76 µM (active) and inactive.

For the compound `CCCCCCCCCCCC(=O)N(C)CC(=O)O`, the Potency entry in test [1], in test [2], in [3], in test [4], in test [5] and in test [6] was “inactive” throughout. Moreover, the Potency entry in [7] and in test [8] was “inactive” each time.

In the case of `CC/C=C(\C(=O)N[C@@H]1C(=O)N2C(C(=O)OCOC(=O)C(C)(C)C)=C(COC(N)=O)CS[C@H]12)c1csc(N)n1`, the Potency result in test [1], in test [2], in test [3], in test [5], in test [6] and in [7] was “inactive” in each case. Moreover, the Potency entry in test [8] is “inactive”. In addition, in test [10], the result was inactive.

For `CC(=O)Nc1ccc(CC(=O)O)cc1`, the Potency result in test [1], in [2], in [3], in [4], in [5] and in [6] was “inactive” in each case. In addition, the Potency result in test [7] and in [8] was “inactive” each time. For the same compound, in test [10], the compound was called inactive.

Take `Cc1ccncc1`: the Potency result in [1], in test [2], in [3], in test [4], in [5] and in [6] was “inactive” throughout. For the same compound, the Potency entry in test [7] and in test [8] was “inactive” each time.

`Cc1ccc(C(C)C)cc1`: the Potency entry in test [1], in test [9], in test [2], in test [3], in [5] and in test [6] was “inactive” in each case. Besides, the Potency entry in test [7] and in test [8] was “inactive” throughout.

With `CCc1cccc(CC)c1N`, the Potency result in test [1], in test [9], in test [2], in test [3], in test [4] and in [5] was “inactive” each time. The Potency result in [6], in test [7] and in test [8] was “inactive” in each case.

`CC(C)=CCC/C(C)=C/C=O`: the Potency result in [1], in test [2], in test [3], in [4], in [5] and in test [6] was “inactive” each time. The Potency result in test [7] and in test [8] was “inactive” each time.

For `OCC(O)CS` (stereo not drawn), the Potency result in [1], in test [9], in [2], in test [3], in test [4] and in [5] was “inactive” in each case. Also, the Potency entry in [6], in test [7] and in test [8] was “inactive” throughout. For the same compound, the result in test [10] was inactive.

In the case of `OC[C@H]1O[C@@H](Oc2ccc(O)cc2)[C@H](O)[C@@H](O)[C@@H]1O`, the Potency result in [1], in test [2], in test [3], in [4], in test [5] and in test [6] was “inactive” throughout. The Potency entry in test [7] and in [8] was “inactive” each time. The result in test [10] was inactive.

With `CCOC(=O)c1ccc(O)cc1`, the Potency entry in test [1], in test [2], in test [3], in test [5], in [6] and in test [7] was “inactive” throughout. In addition, the Potency entry in test [8] was “inactive”. For the same compound, the compound was called inactive in [10].

As to `N[C@@H](Cc1cc(I)c(Oc2ccc(O)c(I)c2)c(I)c1)C(=O)O`, the Potency result in test [1], in [2], in test [3], in [4], in test [5] and in test [6] was “inactive” in each case. Besides, the Potency result in test [7] and in [8] was “inactive” each time. In addition, the call in [10] was inactive.

Turning to `CC(=O)OC/C=C(\C)CCC=C(C)C`, the Potency entry in test [1], in test [2], in test [3], in test [4], in [5] and in [6] was “inactive” each time. The Potency entry in test [7] and in test [8] was “inactive” each time.

For `COc1ccc2cc3[n+](cc2c1OC)CCc1cc2c(cc1-3)OCO2`, the Potency in [1] was 10.6 µM (active); in [2], 1.55 µM (active) and 11.9 µM (active). The result in test [10] was inactive. Also, the Potency entry in [3], in test [5], in test [6], in [7] and in [8] was “inactive” throughout.

As for `Cc1ccccc1Cl`, the Potency result in [1], in test [9], in test [2], in test [3], in [4] and in test [5] was “inactive” in each case. Further, the Potency result in [6], in [7] and in test [8] was “inactive” each time.

Regarding `O=c1c(O)c(-c2ccc(O)c(O)c2)oc2cc(O)cc(O)c12`, the Potency result in test [1], in [2], in test [7] and in test [8] was “inactive” in each case. Moreover, the result in test [10] was inactive. Also, the Potency is 27.3 µM (active) and 24.5 µM (active) and 11.9 µM (active) in test [3]; 30.9 µM (active) in test [5]; 48.6 µM (active) and inactive in test [6].

Consider `CC(C)(CO)CO`, for which the Potency result in test [1], in test [9], in test [2], in [3], in [4] and in test [5] was “inactive” throughout. Also, the Potency entry in test [6], in [7] and in test [8] was “inactive” in each case.

With `CC(=O)CC(=O)N(C)C`, the Potency result in test [1], in [2], in [3], in test [4], in test [5] and in test [6] was “inactive” throughout. Further, the Potency entry in test [7] and in test [8] was “inactive” throughout.

Turning to `Cc1nnc(NS(=O)(=O)c2ccc(N)cc2)s1`, the Potency result in [1], in test [9], in test [2], in test [3], in test [5] and in [6] was “inactive” in each case. Further, the Potency entry in test [7] and in test [8] was “inactive” each time. The outcome in [10] was inactive.

As to `CC(C)c1ccc(C(C)C)cc1`, the Potency result in [1], in test [2], in test [3], in test [4], in [5] and in [6] was “inactive” in each case. For the same compound, the Potency entry in [7] and in [8] was “inactive” in each case.
